Measurements: the supplement of paper PMC12669032

Columns and labels:
Assay in all cases: growth AUC relative to DMSO control (median of replicates) (fraction); higher = more growth (less inhibition), active = hit call of the paper
Details in all cases: 20 µM; 24 h;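 active = AUC reduced over 20% with Padj below 0.05 in at least 2 of 3 replicates; inactive = otherwise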
Coprococcus comes = system: Coprococcus comes
Method in brief: (§1)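 Area under the growth curve was normalised to the plate median of solvent-only wells, or to row and column medians on the industrial chemical plate. Growth curves came from anaerobic gut bacterial monocultures in mGAM at 37 °C, seeded at OD600 0.05 with 20 µM compound (1% DMSO), and read at OD600 hourly for 24 h with the minimum OD set to 0. The value is the median of three biological replicates grown on separate days.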

Escherichia coli ED1a = system: Escherichia coli ED1a
Method in brief: as §1

Escherichia coli IAI1 = system: Escherichia coli IAI1
Method in brief: as §1

Eubacterium rectale = system: Eubacterium rectale
Method in brief: as §1

[1] = system: Fusobacterium nucleatum subsp. animalis
Method in brief: as §1

Lactobacillus gasseri = system: Lactobacillus gasseri
Method in brief: as §1

Lactobacillus paracasei = system: Lactobacillus paracasei
Method in brief: as §1

Odoribacter splanchnicus = system: Odoribacter splanchnicus
Method in brief: as §1

[2] = system: Parabacteroides distasonis
Method in brief: as §1

Parabacteroides merdae = system: Parabacteroides merdae
Method in brief: as §1

Roseburia intestinalis = system: Roseburia intestinalis
Method in brief: as §1

Streptococcus salivarius = system: Streptococcus salivarius
Method in brief: as §1

Measured: growth AUC

C[C@@H]1C[C@@H]([C@H](O)CC2CC(=O)NC(=O)C2)C(=O)[C@@H](C)C1
inactive: Coprococcus comes 1.03 | Escherichia coli ED1a 1.01 | Escherichia coli IAI1 1.02 | Eubacterium rectale 0.992 | [1] 1.12 | Lactobacillus gasseri 0.936 | Lactobacillus paracasei 1.06 | Odoribacter splanchnicus 1.02 | [2] 0.985 | Parabacteroides merdae 1.03 | Roseburia intestinalis 0.987 | Streptococcus salivarius 1.03

COCCOC(=O)C(C#N)(C(=O)c1ccccc1C(F)(F)F)c1ccc(C(C)(C)C)cc1 (stereo not drawn)
inactive: Coprococcus comes 0.971 | Escherichia coli ED1a 0.953 | Escherichia coli IAI1 0.966 | Eubacterium rectale 1.05 | [1] 1.03 | Lactobacillus gasseri 0.839 | Lactobacillus paracasei 0.908 | Odoribacter splanchnicus 1 | [2] 0.723 | Parabacteroides merdae 0.946 | Roseburia intestinalis 1.02 | Streptococcus salivarius 0.917

CCOC(=O)C(O)(c1ccc(Cl)cc1)c1ccc(Cl)cc1
inactive: Coprococcus comes 0.953 | Escherichia coli ED1a 1.03 | Escherichia coli IAI1 0.968 | Eubacterium rectale 1.02 | [1] 0.879 | Lactobacillus gasseri 1.03 | Lactobacillus paracasei 0.979 | Odoribacter splanchnicus 0.992 | [2] 0.823 | Parabacteroides merdae 0.92 | Roseburia intestinalis 1.03 | Streptococcus salivarius 0.978

CCNc1nc(NC(C)C)nc(OC)n1
inactive: Coprococcus comes 1.02 | Escherichia coli ED1a 1 | Escherichia coli IAI1 0.999 | Eubacterium rectale 1.05 | [1] 1.05 | Lactobacillus gasseri 0.911 | Lactobacillus paracasei 0.969 | Odoribacter splanchnicus 1.01 | [2] 0.922 | Parabacteroides merdae 0.982 | Roseburia intestinalis 0.953 | Streptococcus salivarius 0.945

CCSC(C)CC1CC(=O)C(/C(CC)=N/OC/C=C/Cl)=C(O)C1 (mixture of isomers)
inactive: Coprococcus comes 1.06 | Escherichia coli ED1a 1.03 | Escherichia coli IAI1 1.01 | Eubacterium rectale 1.03 | [1] 1.1 | Lactobacillus gasseri 0.865 | Lactobacillus paracasei 1.06 | Odoribacter splanchnicus 1.02 | [2] 0.958 | Parabacteroides merdae 1.02 | Roseburia intestinalis 1.01 | Streptococcus salivarius 0.919

O=C(O)C1(O)c2ccccc2-c2ccc(Cl)cc21 (stereo not drawn)
inactive: Coprococcus comes 0.972 | Escherichia coli ED1a 0.998 | Escherichia coli IAI1 0.975 | Eubacterium rectale 0.947 | [1] 0.982 | Lactobacillus gasseri 1.05 | Lactobacillus paracasei 0.997 | Odoribacter splanchnicus 1.01 | [2] 0.979 | Parabacteroides merdae 0.987 | Roseburia intestinalis 0.991 | Streptococcus salivarius 0.982

CC1(C)C(C=C(Cl)Cl)[C@@H]1C(=O)O[C@@H](C#N)c1ccc(F)c(Oc2ccccc2)c1 (stereo partly drawn)
inactive: Coprococcus comes 0.984 | Escherichia coli ED1a 0.956 | Escherichia coli IAI1 1 | Eubacterium rectale 1 | [1] 0.878 | Lactobacillus gasseri 0.823 | Lactobacillus paracasei 0.99 | Odoribacter splanchnicus 1.01 | [2] 1.03 | Parabacteroides merdae 0.991 | Roseburia intestinalis 0.916 | Streptococcus salivarius 1

C=CCNC(=O)c1c([Si](C)(C)C)sc(C)c1C
inactive: Coprococcus comes 0.984 | Escherichia coli ED1a 0.972 | Escherichia coli IAI1 1.01 | Eubacterium rectale 0.967 | [1] 0.894 | Lactobacillus gasseri 1.05 | Lactobacillus paracasei 0.986 | Odoribacter splanchnicus 0.97 | [2] 1.01 | Parabacteroides merdae 0.973 | Roseburia intestinalis 1.03 | Streptococcus salivarius 1

CNC(=O)Oc1cc(C)c(S(C)=O)c(C)c1 (stereo not drawn)
inactive: Coprococcus comes 0.997 | Escherichia coli ED1a 1.01 | Escherichia coli IAI1 0.97 | Eubacterium rectale 0.884 | [1] 1.09 | Lactobacillus gasseri 0.963 | Lactobacillus paracasei 0.952 | Odoribacter splanchnicus 0.996 | [2] 1 | Parabacteroides merdae 1.05 | Roseburia intestinalis 0.965 | Streptococcus salivarius 1.01

COC(=O)Nc1nc2ccccc2[nH]1
inactive: Coprococcus comes 1.05 | Escherichia coli ED1a 1.04 | Escherichia coli IAI1 1.01 | Eubacterium rectale 0.854 | [1] 1.03 | Lactobacillus gasseri 1.14 | Lactobacillus paracasei 0.862 | Odoribacter splanchnicus 0.997 | [2] 1.03 | Parabacteroides merdae 0.981 | Roseburia intestinalis 1 | Streptococcus salivarius 0.971

N#Cc1nn(-c2c(Cl)cc(C(F)(F)F)cc2Cl)c(N)c1S(=O)(=O)C(F)(F)F
inactive: Coprococcus comes 0.968 | Escherichia coli ED1a 1.04 | Escherichia coli IAI1 1.02 | Eubacterium rectale 0.945 | [1] 1.01 | Lactobacillus gasseri 1.01 | Lactobacillus paracasei 0.929 | Odoribacter splanchnicus 0.978 | [2] 0.904 | Parabacteroides merdae 0.97 | Roseburia intestinalis 0.965
active: Streptococcus salivarius 0.548

Cc1cc(OC(=O)N(C)C)nn1C(=O)N(C)C
inactive: Coprococcus comes 1.03 | Escherichia coli ED1a 0.996 | Escherichia coli IAI1 0.971 | Eubacterium rectale 1.01 | [1] 1.03 | Lactobacillus gasseri 0.992 | Lactobacillus paracasei 0.963 | Odoribacter splanchnicus 0.935 | [2] 1.11 | Parabacteroides merdae 0.966 | Roseburia intestinalis 1.06 | Streptococcus salivarius 0.971

COP(=O)(OC)SCn1c(=O)oc2cc(Cl)cnc21
inactive: Coprococcus comes 1.11 | Escherichia coli ED1a 1.01 | Escherichia coli IAI1 1 | Eubacterium rectale 0.986 | [1] 0.983 | Lactobacillus gasseri 1.08 | Lactobacillus paracasei 1.05 | Odoribacter splanchnicus 1 | [2] 1.08 | Parabacteroides merdae 1 | Roseburia intestinalis 1.06 | Streptococcus salivarius 0.978

CC(C)N1C(=O)N(c2ccccc2)CSC1=NC(C)(C)C
inactive: Coprococcus comes 0.943 | Escherichia coli ED1a 0.967 | Escherichia coli IAI1 1.02 | Eubacterium rectale 0.956 | [1] 0.966 | Lactobacillus gasseri 0.963 | Lactobacillus paracasei 1.03 | Odoribacter splanchnicus 1.02 | [2] 0.946 | Parabacteroides merdae 0.997 | Roseburia intestinalis 1.02 | Streptococcus salivarius 0.953

CNC(=O)Oc1cc(C)c(N(C)C)c(C)c1
inactive: Coprococcus comes 1.01 | Escherichia coli ED1a 0.982 | Escherichia coli IAI1 0.978 | Eubacterium rectale 1 | [1] 0.952 | Lactobacillus gasseri 0.998 | Lactobacillus paracasei 0.953 | Odoribacter splanchnicus 1.08 | [2] 0.988 | Parabacteroides merdae 0.997 | Roseburia intestinalis 0.962 | Streptococcus salivarius 0.961

CCN(CC)C(=O)SCc1ccc(Cl)cc1
inactive: Coprococcus comes 0.966 | Escherichia coli ED1a 1.01 | Escherichia coli IAI1 1.01 | Eubacterium rectale 0.921 | [1] 0.957 | Lactobacillus gasseri 1.08 | Lactobacillus paracasei 0.879 | Odoribacter splanchnicus 0.937 | [2] 0.943 | Parabacteroides merdae 0.972 | Roseburia intestinalis 0.983 | Streptococcus salivarius 0.986

CCCOP(=S)(OCCC)SCC(=O)N1CCCCC1C (stereo not drawn)
inactive: Coprococcus comes 0.943 | Escherichia coli ED1a 0.985 | Escherichia coli IAI1 1 | Eubacterium rectale 1 | [1] 1.08 | Lactobacillus gasseri 0.891 | Lactobacillus paracasei 1.02 | Odoribacter splanchnicus 1.01 | Parabacteroides merdae 0.955 | Roseburia intestinalis 0.992 | Streptococcus salivarius 0.953
active: [2] 0.676

CON(C)C(=O)Nc1ccc(Br)c(Cl)c1
inactive: Coprococcus comes 1.03 | Escherichia coli ED1a 0.958 | Escherichia coli IAI1 1.04 | Eubacterium rectale 0.867 | [1] 0.886 | Lactobacillus gasseri 1.13 | Lactobacillus paracasei 0.989 | Odoribacter splanchnicus 0.998 | [2] 1.01 | Parabacteroides merdae 0.967 | Roseburia intestinalis 0.957 | Streptococcus salivarius 0.956

COP(=S)(OC)Oc1ccc(SC)c(C)c1
inactive: Coprococcus comes 1.02 | Escherichia coli ED1a 0.997 | Escherichia coli IAI1 0.987 | Eubacterium rectale 0.878 | [1] 1.08 | Lactobacillus gasseri 1.01 | Lactobacillus paracasei 1.02 | Odoribacter splanchnicus 1 | [2] 0.915 | Parabacteroides merdae 0.953 | Roseburia intestinalis 1.03 | Streptococcus salivarius 0.965

CC1=NNC(=O)N(/N=C/c2cccnc2)C1
inactive: Coprococcus comes 1.02 | Escherichia coli ED1a 0.993 | Escherichia coli IAI1 0.991 | Eubacterium rectale 1 | [1] 1.02 | Lactobacillus gasseri 1.01 | Lactobacillus paracasei 0.988 | Odoribacter splanchnicus 1.03 | [2] 1.01 | Parabacteroides merdae 0.996 | Roseburia intestinalis 1.01 | Streptococcus salivarius 1.04

CNC(=O)ON=C(C)C(C)SC (stereo not drawn)
inactive: Coprococcus comes 0.972 | Escherichia coli ED1a 1.03 | Escherichia coli IAI1 1.02 | Eubacterium rectale 1.12 | [1] 1.07 | Lactobacillus gasseri 0.89 | Lactobacillus paracasei 0.803 | Odoribacter splanchnicus 0.91 | [2] 0.943 | Parabacteroides merdae 0.915 | Roseburia intestinalis 0.949 | Streptococcus salivarius 0.924

O=C(O)CNCP(=O)(O)O
inactive: Coprococcus comes 1 | Escherichia coli ED1a 1 | Escherichia coli IAI1 1 | Eubacterium rectale 1.01 | [1] 1.08 | Lactobacillus gasseri 1.04 | Lactobacillus paracasei 0.949 | Odoribacter splanchnicus 1.08 | [2] 1.01 | Parabacteroides merdae 1.04 | Roseburia intestinalis 0.966 | Streptococcus salivarius 1.03

CCOC(=O)CCN(SN(C)C(=O)Oc1cccc2c1OC(C)(C)C2)C(C)C
inactive: Coprococcus comes 1.01 | Escherichia coli ED1a 0.994 | Escherichia coli IAI1 1.01 | Eubacterium rectale 1.1 | [1] 0.907 | Lactobacillus gasseri 0.911 | Lactobacillus paracasei 1.01 | Odoribacter splanchnicus 1.02 | [2] 1.05 | Parabacteroides merdae 0.979 | Roseburia intestinalis 1.02 | Streptococcus salivarius 0.998

O=C(O)C(F)(F)C(F)(F)C(F)(F)C(F)(F)C(F)(F)C(F)(F)C(F)(F)F
inactive: Coprococcus comes 1.02 | Escherichia coli ED1a 1 | Escherichia coli IAI1 0.998 | Eubacterium rectale 1 | [1] 1 | Lactobacillus gasseri 1.01 | Lactobacillus paracasei 0.966 | Odoribacter splanchnicus 0.979 | [2] 0.934 | Parabacteroides merdae 1 | Roseburia intestinalis 1 | Streptococcus salivarius 1.01
